Results taken from PubChem BioAssay (NCI).
This is part of a sample that, as a whole, favours compounds with a hit. Of some 83,000 tested, about 20% had one in any assay.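 Percent growth is the endpoint: 0 to 100 indicates growth inhibition (40 means 60% inhibition), 0 means no net growth, and negative values indicate cell death.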 Values without a mark were called inactive. Active and inactive are the calls of the source. Rule for the calls: active = growth percent below 10; inactive = the rest.

Experiments:
Assay in all cases: NCI-60 one-dose screen, 48 h (100 = growth as untreated, 0 = no growth, -100 = all killed)
Conditions in all cases: 10 µM unless noted
[1] = system: T-47D breast
[2] = system: BT-549 breast
[3] = system: MDA-MB-435 melanoma
[4] = system: SW-620 colon
[5] = system: MCF7 breast
[6] = system: HCT-116 colon
[7] = system: HCC-2998 colon
[8] = system: KM12 colon

Row | SMILES | growth [1] | growth [2] | growth [3] | growth [4] | growth [5] | growth [6] | growth [7] | growth [8]
1 | O=C(Nc1cccc(Cn2c(=O)[nH]c3ccc(Oc4ncccn4)cc3c2=O)c1)c1cccc(Cl)c1 | 20.6% | 43.8% | 42.5% | 83.3% | 40.2% | 52.6% | 84.6% | 55%
2 | C#CCOc1cccc(Nc2c(Cl)c(CCl)nc3ccc(Oc4ccccc4)cc23)c1 | 82.1% | 15.8% | 15.6% | 20.6% | 12.9% | 27.2% | 104% | 69.7%
3 | C#CCOc1cccc(-c2ncnc3cc(NC(=O)CCl)ccc23)c1 | -33.8% (active) | -27.8% (active) | -24.7% (active) | -58.6% (active) | 3.63% (active) | -74.1% (active) | 56.6% | 16.2%
4 | Cc1ccc(C2=Nc3c(N)nc(N)nc3NC(c3cccc(Nc4ccnc5cc(C(F)(F)F)ccc45)c3)C2)cc1 (stereo not given) | 46.9% | 94% | -40.1% (active) | 19.1% | 6.88% (active) | 1.85% (active) | 35% | 15%
5 | CCCCCCCCNc1ncnc2c1ncn2Cc1nnc2c3ccccc3c(Cl)nn12 | 26.5% | 28% | 46% | 56.8% | 41.4% | 31.2% | 76.3% | 65.3%
6 | CCNc1nc(-c2ccc(Cl)c(OC)c2)c(-c2ccnc(NCCNS(=O)(=O)c3ccc(Cl)cc3)n2)s1 | 32.5% | 5.74% (active) | 6.21% (active) | 29.5% | 6.61% (active) | 7.13% (active) | 56.3% | 48.8%
7 | Cc1ccc(C2(C)NC(=O)N(CC(=O)Nc3cccc(C)c3)C2=O)cc1 (stereo not given) | 94.4% | 90.9% | 108% | 106% | 91.2% | 96.1% | 102% | 96.6%
8 | C=C(c1ccc(OC)c(/C=C/C(=O)c2cc(OC)c(OC)c(OC)c2)c1)c1cc(OC)c(OC)c(OC)c1 | 17.2% | 1.8% (active) | -28.1% (active) | -12.4% (active) | 8.83% (active) | -62.4% (active) | 11.4% | -4.59% (active)
9 | CC1(C)CCC[C@]23C(=O)O[C@](O)(C(=O)C4=C[C@@](C)(/C=C/CCCc5ccc6ccc7cccc8ccc5c6c78)CC[C@@]42O)[C@@H]13 | -60.5% (active) | -71.9% (active) | -92.4% (active) | -63.3% (active) | -57.4% (active) | -91.8% (active) | -86% (active) | -83.3% (active)
10 | CCOC(=O)C1=CCC(n2cc(F)c(=O)[nH]c2=O)O1 (stereo not given) | 98.5% | 107% | 110% | 89.9% | 93.1% | 96.7% | 103% | 88.3%
11 | COc1ccc(-c2ccc(-c3ccc(C(=N)N)nc3)s2)cc1 | -31.1% (active) | 84% | -95.8% (active) | -65.7% (active) | -65.5% (active) | -60.4% (active) | -44.9% (active) | -73.7% (active)
12 | CC(=O)OCCOc1cc(Cl)c(Cl)cc1Cl | 101% | 91.7% | 106% | 104% | 104% | 102% | 97.9% | 103%
13 | CCc1ccc(Cc2cnc(NC(=O)c3cc(C)oc3C)s2)cc1 | 34.4% | 44.8% | -21.5% (active) | 18.3% | 16.5% | 20.4% | 58.3% | 22%
14 | Cc1cc(C(=O)Nc2cc(Nc3ncccc3-c3ncnc4nc[nH]c34)ccc2F)cc(C(C)(C)C#N)c1 | 47% | 54.5% | 33.2% | 34.3% | 62.4% | 14.1% | 35.3% | 35.9%
15 | CCCCN(CCC#N)C(N)=O | 100% | 109% | 110% | 99.2% | 105% | 106% | 103% | 105%
16 | O=C(Nc1ncc(Cc2cc(C(F)(F)F)ccc2Cl)s1)C(=S)N1CCOCC1 | 73.9% | 99% | 85.9% | 93.2% | 82% | 81.8% | 101% | 97.7%
17 | COc1ccc(-n2c(=O)n(-c3ccc(-c4nc5ccc(F)cc5s4)cc3)c(=O)c3cccnc32)cc1 | 73.5% | 99.7% | 102% | 106% | 92.2% | 91.5% | 91.4% | 102%
18 | CCN1CCN(C(=O)[C@]23CC[C@@H](C)[C@H](C)[C@@H]2C2=CC[C@@H]4[C@@]5(C)C/C(=C/c6ccncc6)C(=O)C(C)(C)[C@@H]5CC[C@@]4(C)[C@]2(C)CC3)CC1 | 27.1% | 52.2% | -51.1% (active) | -22.6% (active) | 4.97% (active) | -51.9% (active) | -28.9% (active) | 5.49% (active)
19 | CC(=O)CC(=O)c1ccccc1.[Cu+2] | 93.2% | 114% | 105% | 103% | 75.1% | 97.7% | 107% | 98.2%
20 | Cc1ccc(C(=O)Nc2ccc(CN3CCN(C)CC3)c(C(F)(F)F)c2)cc1C#Cc1cnc(N)c2ccccc12 | 30.5% | 51.3% | -97% (active) | -88.4% (active) | -81.5% (active) | -90.5% (active) | -83.5% (active) | -83.1% (active)
21 | COc1ccccc1-c1nc2ccc3[nH]ncc3c2c2c1CCCC2 | 74.2% | 77.1% | 64.4% | 82.6% | 68.7% | 64.9% | 113% | 31%
22 | N=C(N)c1ccc(-c2ccc(-c3ccc(Cl)cc3Cl)s2)nc1 | 81.2% | 105% | 62.5% | -63.6% (active) | -30.5% (active) | -69.5% (active) | -33% (active) | -31.5% (active)
23 | CC1(C)C2=C(C(=O)N1Cc1ccccc1)C(c1ccco1)N(C(=O)C1CCC1)CCN2 (stereo not given) | 90.9% | 106% | 101% | 103% | 103% | 92.6% | 98.4% | 101%
24 | Nc1nc(Nc2ccc([N+](=O)[O-])cc2O)nc(C(Cl)(Cl)Cl)n1 | 73.6% | 66.8% | -36.6% (active) | 54.2% | 59.5% | 70.6% | 108% | 49.8%
25 | CCN1C(=O)N(CC)C2C1NN=c1s/c(=C\c3ccccc3)c(=O)n12 (stereo not given) | 70.8% | 13.2% | -24.8% (active) | 18.8% | 16.2% | 9.74% (active) | 16.2% | 12.2%
26 | CSc1nc(N)c2c(n1)NC(c1ccccc1)C1CCc3ccccc3C1=N2 (stereo not given) | 33.5% | 73.9% | 55.9% | 67.7% | 57.1% | 32.3% | 88.8% | 48.3%
27 | C=C(C)[C@@H]1CC[C@]2(C#N)CC[C@]3(C)[C@H](CC[C@@H]4[C@@]5(C)CCCNC(C)(C)[C@@H]5CC[C@]43C)[C@@H]12 | 78.8% | 96.1% | 44.2% | 2.83% (active) | 20% | 41.6% | -40.2% (active) | 41%
28 | CN(Cc1ccccc1)c1nc(Cl)c(C2CC(c3ccc(Cl)cc3)=NN2c2cc(Cl)cc(Cl)c2)s1 (stereo not given) | 84.9% | 101% | 103% | 98.8% | 79.8% | 88.6% | 90.9% | 103%
29 | O=C1CCC(C(=O)N/N=C/c2ccc([N+](=O)[O-])cc2)N1 (stereo not given) | 99.2% | 106% | 102% | 105% | 94.8% | 105% | 95.3% | 105%
30 | COc1cc2c(c(OC)c1OC)CCC(c1cccc(NC(=O)c3cccc(Cl)c3)c1)O2 (stereo not given) | 59.1% | 97.2% | 89.9% | 93.9% | 84.4% | 87.7% | 100% | 97.1%
